From PubChem BioAssay (NCATS) come the findings set out here.

Inconclusive results are not listed. Calls of active or inactive are those of the source. Calls come from the whole dose curve; as a rule, active = well fitted inhibition curve with a large enough effect; inconclusive = small, poorly fitted or top-dose-only effect; inactive = no such curve, though single readings can be large or run the other way.
Potency is the fitted concentration of half-maximal effect.

This test in a line: BET inhibitor-based combinations targeting novel dependencies in MECOM-rearranged (r) AML: OCI-AML3 cell line (AID 2202232).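 For viability (% of control): plate controls were DMSO vehicle wells for no effect and wells without cells for full effect.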 Note: nearly all actives have a fitted effect of over 35% in size. Particulars: CellTiter-Glo luminescence, 48 h; Potency: OCI-AML3 viability; series mostly up to 46 µM; viability (% of control): at the top concentration. A digest of the protocol: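 Each compound was tested at eleven concentrations on cells seeded at 500/well. After two days' incubation, ATP-based luminescence reported viability; responses relative to DMSO and blank wells yielded AUC and cell-line-centred Z-AUC.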
A general note: In ATP-based viability assays light output follows the ATP content of the culture.
With `Nc1ncnc2c1ncn2[C@@H]1O[C@H](CO)C[C@H]1O`, the “viability (% of control)” value is 111% (inactive). For the compound `Nc1nccc(Oc2ccc(NC(=O)c3c[nH]cc(-c4ccc(F)cc4)c3=O)cc2F)c1Cl`, the Potency was 20.9 µM (active). On to `Nc1cccc(S(=O)(=O)N2CCCN(S(=O)(=O)c3ccc4c(c3)OCCO4)CC2)c1`, for which the “viability (% of control)” value was 104% (inactive).

Take `Nc1nc(OCc2cc(Br)cs2)c2[nH]cnc2n1`: the Potency is 9.34 µM (active). As to `CC[C@H](NC(=O)[C@H](CS(=O)(=O)CC1CC1)N[C@@H](c1ccc(F)cc1)C(F)(F)F)C(=O)C(=O)NC1CC1`, the “viability (% of control)” value is 109% (inactive). On the same count and under the same terms, under `O=C(NC1CCOCC1)c1ccc(-c2cc(-c3cn[nH]c3-c3ccccn3)ccn2)cc1` stands 100% (inactive). With `Cc1csc(-c2nnc(Nc3ccc(Oc4ncccc4-c4ccnc(N)n4)cc3)c3ccccc23)c1`, the Potency was 1.86 µM (active).

Take `COc1ccc(-c2c(-c3ccc(O)cc3O)n[nH]c2C)cc1`: the “viability (% of control)” value was 74.9% (inactive). Still for that read-out and setting: under `C[C@@H]1CCN(C(=O)N2CCCC2)C[C@@H]1N(C)c1ncnc2[nH]ccc12` stands 122% (inactive); under `Cc1cccc(Nc2nc(-c3ccncc3)cs2)c1`, 104% (inactive). As to `CCN(CCCOc1ccc2c(Nc3cc(CC(=O)Nc4cccc(F)c4)[nH]n3)ncnc2c1)CCOP(=O)(O)O`, the Potency is 0.468 µM (active).

In the case of `O=C(NC[C@H](O)CN1CCc2ccccc2C1)c1ccnc(NC2CCC2)c1`, the Potency is 0.0042 µM (active).

On to `COc1cc(F)c(F)c(Nc2ccc(I)cc2F)c1NS(=O)(=O)C1(C[C@H](O)CO)CC1`, for which the Potency was 0.166 µM (active).

`CC(C)(C)c1cc(NC(=O)Nc2ccc(-c3cn4c(n3)sc3cc(OCCN5CCOCC5)ccc34)cc2)no1`: the Potency is 4.68 µM (active). Same read-out and setting: the value for `CN(NC(=O)CC(=O)NN(C)C(=S)c1ccccc1)C(=S)c1ccccc1` was 0.0525 µM (active). Turning to `CNC(=O)c1ccc(C)c(-n2c(C)cc(OCc3ccc(F)cc3F)c(Br)c2=O)c1`, the “viability (% of control)” value is 68.7% (inactive). On to `CCCCCN(CCC12CC3CC(CC(C3)C1)C2)C(=O)NCCCc1ccncc1`, for which the Potency is 18.6 µM (active). Take `O=C(O)c1ccc(O)c2ncc(N3CCOCC3)cc12`: the “viability (% of control)” value was 86.2% (inactive). `COc1nccc(-c2c(-c3ccc(F)cc3)ncn2C2CCC(O)CC2)n1` (configuration not stated): the Potency is 18.6 µM (active).

Turning to `CNC(=O)c1cccc2cc(Oc3ccnc4cc(OCC5(N)CC5)c(OC)cc34)ccc12`, the Potency is 23.5 µM (active). As to `CC1(C)CN(C(=O)c2ccc(-c3cccc4nc(NC(=O)C5CC5)nn34)cc2)C1`, the “viability (% of control)” value was 78.6% (inactive). Consider `C[C@@H](c1ccc2nccn2c1)n1nnc2ncc(-c3cnn(C)c3)nc21`, for which the Potency is 13.2 µM (active).
